The values that follow come from PubChem BioAssay AID504834 (National Center for Advancing Translational Sciences (NCATS), 2011).

Each structure is given as a SMILES string. In all, about 320,000 compounds went through this assay and about 22,000 (6.9%) were called active. Where a call stands in place of a potency, no number is given. Inconclusive results (about 27%) are left out. For the sample, actives were picked, then their nearest neighbours and some compounds at random. Unmarked numbers belong to inactive results. The call rests on the fitted dose curve; in most records, active means well fitted inhibition curve with a large enough effect; inconclusive means small, poorly fitted or top-dose-only effect, or another doubt; inactive means no such curve, though single readings can be large or run the other way.
Potency means the concentration at half of the fitted maximal effect.

The nature of the test: Primary qHTS for delayed death inhibitors of the malarial parasite plastid, 96 hour incubation. The following applies: P. falciparum luciferase reporter growth; series mostly up to 28.7 µM. The source says:
The goal of this screen is to discover new antimalarial compounds that act by inhibiting the development of the apicoplast in the malarial parasite Plasmodium falciparum. The biochemical processes that make this organelle essential for erythrocytic stage parasites are not well understood. However, antibiotics such as azithromycin and tetracycline, which target the apicoplast translational machinery, have a potent antimalarial effect.
We have developed a cell-based assay that measures parasite growth based on the expression of an integrated copy of a firefly luciferase reporter. To detect small molecules that cause this "delayed death" phenotype, erythrocytes infected with the luciferase-expressing parasites were incubated with compounds for either one or two generations, corresponding to 48 and 96 hours, respectively. Compounds that inhibit parasite growth in the second generation, but not the first, should be enriched in antimalarials that target the apicoplast. Growth inhibition is detected by a decrease in luciferase activity.
Assay Provider: David Fidock and Eric Ekland, Columbia University
Keywords: NIH Roadmap, MLPCN, MLI, MLSMR, qHTS, NCGC, qHTS, malaria, luciferase, viability
Four microliters of infected erythrocytes (2% hematocrit, 0.05% parasitemia final concentration) in culture medium were dispensed and the plates incubated for 96 hours at 37 C in 5% CO2. Two microliters of luciferase detection reagent was added and luminescence was detected by a ViewLux (PerkinElmer) reader.
In general terms: In qHTS, concentration-response curves come from the screen itself.
Regarding `Nc1c(C(=O)OCC(=O)Nc2ccc(OC(F)F)cc2)[nH]c(=O)[nH]c1=O`, the Potency entry is “inactive”.

Take `CCOCCCNc1c(CC)c(C)c(C#N)c2nc3ccccc3n12`: the Potency entry is “inactive”.

Take `Cc1cccc(NC(=O)CN2CCN(C(=O)C3CCN(C(=O)/C=C/c4ccccc4)CC3)CC2)c1C`: the Potency result was “inactive”.

For the compound `Cc1cs/c(=N\N=C\c2ccc(O)cc2)n1Cc1ccco1`, the Potency result is “inactive”.

As for `O=C(/C(=C/c1cccc(Cl)c1)c1nc2ccccc2[nH]1)c1ccccc1`, the Potency is 11.7 µM (active).

For the compound `O=c1c(-c2ccccc2)coc2c(CN3CCOCC3)c(O)ccc12`, the Potency entry was “inactive”.

For `Cc1ccc2c(c1)N(CC(=O)N1CCC(O)CC1)C(=O)CO2`, the Potency result is “inactive”.

As for `CCCCCNC(=O)c1cccnc1SCC(=O)Nc1ccccc1OC`, the Potency entry is “inactive”.

In the case of `COC(=O)c1cn(CC(=O)NCc2cccs2)c2ccccc12`, the Potency was 13.1 µM (active).

Consider `CS(=O)(=O)Nc1cccc(C2=NN(C(=O)c3cccc(F)c3)C(c3cccs3)C2)c1` (stereo not given), for which the Potency entry is “inactive”.

For the compound `COc1cc(-c2c(-c3ccc4c(c3)OCO4)noc2C)ccc1F`, the Potency result was “inactive”.

As to `CCOC(=O)C1=C(CN2CCCCCC2)NC(=O)NC1c1cccc([N+](=O)[O-])c1` (stereo not given), the Potency result was “inactive”.

For the compound `CCc1nn(CCCC(=O)Nc2ccc(C)cc2C)c(=O)c2cc3occc3n12`, the Potency result is “inactive”.

For the compound `CC1=C(C(=O)OC2CCCCC2)C(c2ccccc2F)NC(=O)N1` (stereo not given), the Potency entry was “inactive”.

In the case of `COc1c(O)ccc2c1-c1c3c(cc4c1C(C2)N(C)CC4)OCO3` (stereo not given), the Potency result was “inactive”.

Regarding `CC(C)C[C@H](CO)Nc1nc(N(C)c2cccc(Cl)c2)c2ncn(C(C)C)c2n1`, the Potency was 13.1 µM (active).

Regarding `COc1ccc(-c2csc(N3CCN(Cc4ccc5c(c4)OCO5)CC3)n2)cc1`, the Potency entry was “inactive”.

`O=C(COC(=O)c1ccccn1)NNC(=O)c1ccc([N+](=O)[O-])cc1`: the Potency entry was “inactive”.

With `CCc1ccc(Nc2n[n+](-c3ccccc3)c(-c3cccc(Cl)c3Cl)s2)cc1`, the Potency is 3.7 µM (active).

`NC(=O)C1CCCN(CC(=O)N2CCN(c3ccccc3)CC2)C1` (stereo not given): the Potency result was “inactive”.

For the compound `O=C(O)c1ccccc1C(=O)Nc1nc(-c2ccccc2)cs1`, the Potency result was “inactive”.

For the compound `O=C1C=C(c2cccc(Cl)c2O)C[C@@H](c2ccc(F)cc2)C1`, the Potency was 4.65 µM (active).

As to `CC1CN(C(=O)CCC(=O)NCc2cccnc2)c2ccccc2O1` (stereo not given), the Potency entry was “inactive”.

As to `CC(=O)Nc1ccc(Oc2ccc3c(c2)C(=O)NC3=O)cc1`, the Potency result was “inactive”.

With `CCCCCCCNC(=O)C1(CC2CC(c3cccc(Br)c3)=NO2)CCN(C(=O)c2cc(OCC)c(OCC)c(OCC)c2)CC1` (stereo not given), the Potency is 0.329 µM (active).

As to `CCCc1nnc(NC(=O)CCC(=O)NC2CC2)s1`, the Potency result is “inactive”.

Consider `CCCCn1c(N)c(N(CCC(C)C)C(=O)c2ccc(COc3ccccc3)o2)c(=O)[nH]c1=O`, for which the Potency entry is “inactive”.

As for `OC(c1nc2ccc(F)cc2[nH]1)C(O)c1nc2ccc(F)cc2[nH]1` (stereo not given), the Potency entry was “inactive”.

As to `Cc1ccc(CN2CCN(c3ncccn3)CC2)c(C)c1`, the Potency entry is “inactive”.

Regarding `CCOC(=O)C(=O)C1C(=O)Nc2ccccc21` (stereo not given), the Potency entry is “inactive”.

With `N#CC1(NC(=O)COC(=O)CSc2ccc(F)cc2)CCCCC1`, the Potency result was “inactive”.

As to `CC(=O)c1ccc(S(=O)(=O)N2CCC3(CC2)OCCO3)cc1`, the Potency entry was “inactive”.

Take `NC(=S)Nc1c(Cl)cccc1Cl`: the Potency result is “inactive”.

Consider `C=CCNc1scc(-c2ccccc2)[n+]1CC=C`, for which the Potency result was “inactive”.

`O=Cc1cn(-c2ccccc2)nc1-c1ccccn1`: the Potency entry is “inactive”.

`O=C(Nc1ccc(C(=O)O)cc1)/C(=C\c1ccccc1)NC(=O)c1ccc(Br)cc1`: the Potency result was “inactive”.

Regarding `O=C(OCC(=O)N1CCOCC1)c1ccc(N2CCOCC2)c([N+](=O)[O-])c1`, the Potency result was “inactive”.

Take `CC(C)[C@H](NC(=O)N1c2ccccc2NC(=O)[C@@H]1C(C)C)C(=O)N[C@H](C(=O)O)c1ccccc1`: the Potency was 8.28 µM (active).

`CCn1c(-c2ccoc2C)n[nH]c1=S`: the Potency entry was “inactive”.

Consider `CCOC(=O)c1c(NC(=O)CN2C(=O)NC3(CCC(C)CC3)C2=O)sc(C)c1CC` (stereo not given), for which the Potency result was “inactive”.

In the case of `COc1ccc(OC)c(C(C)NC(=S)Nc2ccc(S(=O)(=O)Nc3ncccn3)cc2)c1` (stereo not given), the Potency entry was “inactive”.

For `O=C(NCc1ccc(F)cc1)C1CCN(C(=O)Nc2ccc(F)cc2)CC1`, the Potency result is “inactive”.

Turning to `CCOc1ccccc1Nc1ccc(C(=O)O)cc1[N+](=O)[O-]`, the Potency result was “inactive”.

Take `CCOc1ncccc1C(=O)Nc1ccc(S(=O)(=O)Nc2nc(C)cc(C)n2)cc1`: the Potency result was “inactive”.

Take `O=C(/C=C(O)/C=C/c1ccc(O)cc1)/C=C/c1ccc(O)cc1`: the Potency entry was “inactive”.

With `CCOc1ccccc1NC(=O)C1CCCN(S(=O)(=O)c2ccccc2)C1` (stereo not given), the Potency entry was “inactive”.

`COc1cccc(NC(=O)[C@H](Cc2c[nH]c3ccccc23)NC(=O)[C@@H]2Cc3ccccc3CN2)c1`: the Potency is 11.7 µM (active).

Consider `Cc1cccc(N2CCN(C(=O)COCc3cc(-c4ccc5c(c4)OCO5)on3)CC2)c1C`, for which the Potency entry is “inactive”.

Regarding `COc1ccc(CN2CCN(C(=O)c3cc(C4CC4)nn3-c3ccccc3)CC2)cc1F`, the Potency is 11.7 µM (active).

As to `NC(=O)C1CCN(C(=O)c2cn(-c3ccccc3)nc2-c2cccnc2)CC1`, the Potency entry was “inactive”.

`O=C(Nc1ccc(C(=O)N2CCCCC2)cc1)c1cccc([N+](=O)[O-])c1`: the Potency entry is “inactive”.

As for `COc1ccccc1C(=O)NCCn1cc(SCC(=O)NCc2ccco2)c2ccccc21`, the Potency result is “inactive”.

For `Cc1ccc(C(C)C)cc1OCCN1CCCC1`, the Potency entry is “inactive”.

Take `COc1cc(C(=O)NCC(c2ccco2)N2CCCC2)ccc1OCc1ccccc1` (stereo not given): the Potency is 2.62 µM (active).

Take `Cc1ccc(C(=O)NC2CCCC(C)C2C)cc1S(=O)(=O)N1CCCCC1` (stereo not given): the Potency was 14.7 µM (active).
